# Screening results (PubChem)
# BJeLR lethal: BJeLR cell viability loss | inhibition, % (concentration not given with the values) | BJeLR (HRASV12) viability, CellTiter-Glo ATP luminescence, 48 h | actives 0.17% (n = 300,000); in the data active = inhibition above about 50%
# PrPC surface inh: reduces human prion protein on the cell surface; P04156; cell surface PrPC, TR-FRET read-out; inhibition, % at 13.8 µM; actives 0.43% (n = 370,000); in the data active = inhibition above about 24%; also: 0% = median of the test wells and 100% = reference compound wells
# RN4220 kill: S. aureus RN4220 growth inhibition. AID 1259311. actives 0.33% (n = 330,000). inhibition, % (test concentration not listed). OD600, 16 h; in the data active = inhibition above about 85%;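 also: plate controls were untreated cells for no effect and reference antibiotic for full effect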
# Sa ugtP lethal: kills S. aureus RN4220 lacking UgtP; S. aureus RN4220 ugtP deletion, OD600 growth, 16 h; AID 1259309; actives 0.54% (n = 330,000); growth inhibition, % (no concentration beside the values); in the data active = growth inhibition above about 68%;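 also: plate controls were untreated wells for no effect and antibiotic for full effect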
# 3CLpro inhibitor: SARS-CoV 3CLpro protease inhibition; inhibition, % at 6 µM; recombinant SARS-CoV 3CLpro, quenched FRET peptide cleavage; actives 0.14% (n = 290,000); in the data active = inhibition above about 12%
# DUSP3 inh: blocks human VHR1 dual specificity phosphatase; P51452; recombinant VHR phosphatase, pNPP absorbance; inhibition, % at 13.3 µM; actives 0.52% (n = 290,000); AID 1654; in the data active = inhibition above about 50%
# Target sequence (P51452 whole entry, looked up): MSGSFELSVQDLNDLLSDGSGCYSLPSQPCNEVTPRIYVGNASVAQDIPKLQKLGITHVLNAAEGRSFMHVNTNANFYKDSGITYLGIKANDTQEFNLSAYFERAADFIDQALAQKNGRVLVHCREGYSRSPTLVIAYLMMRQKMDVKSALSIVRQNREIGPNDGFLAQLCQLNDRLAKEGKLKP
# * = called active by the depositor; . = not tested or not shown. Sampled rows, rich in hits. Any-hit rate of the full collection: about 1.4%.
SMILES,BJeLR lethal,PrPC surface inh,RN4220 kill,Sa ugtP lethal,3CLpro inhibitor,DUSP3 inh
N/C(Cc1ccc([N+](=O)[O-])cc1)=N\OC(=O)c1ccccc1F,-2.6,-7.1,.,.,-4.4,56.6*
CC(=O)Nc1ccc(NC(=O)CSc2ncnc3sc(C)c(C)c23)cc1,2.5,19.0,1.0,9.3,-2.5,-2.6
CCOC1=NN(c2ccccc2)C(=O)C1=CN(C)C,.,.,5.9,-7.2,.,.
C=CS(=O)(=O)N(Cc1ccc(F)cc1)C(=C)C(=O)OC,.,53.3*,.,.,.,.
C=CCC(CC(=O)NCCO)C(=O)NC(COC(=O)C(CC=C)CC(=O)OC(C)(C)C)Cc1ccccc1 (centres undefined),.,.,3.6,-1.8,.,.
O=C(O)CN1C(=O)/C(=C\c2cc(Br)ccc2OCc2ccc(F)cc2)SC1=S,1.6,1.9,4.6,8.1,6.5,-2.4
COC(=O)C1=C(c2cccc(OC)c2OC)CC2CCC1N2C(=O)N1CCC(C)CC1 (centres undefined),.,.,1.7,3.7,.,.
Cc1[nH]n(-c2ccc([N+](=O)[O-])cc2)c(=O)c1C=NCCc1c[nH]c2ccccc12,5.1,-0.6,2.2,-3.6,0.5,55.4*
CC(NC(=O)c1nc[nH]c1C(=O)N1CCN(C(=O)OC(C)(C)C)CC1)c1ccccc1 (centres undefined),.,.,4.5,-2.2,.,.
CNC(=O)C1CCN(S(=O)(=O)c2c(C)noc2C=Cc2ccc(C)cc2)CC1,.,.,4.6,3.7,.,.
C=CCC(CC(=O)NC(CO)Cc1ccccc1)C(=O)NCC(OC(=O)C(CC=C)Cc1ccc(F)cc1)c1ccccc1 (centres undefined),.,.,2.3,-1.2,.,.
Cc1ccc(C2NC(=O)c3c(sc(C)c3C)N2)c(O)c1 (centres undefined),1.4,-4.5,-6.4,-2.2,-2.4,51.2*
COC(=O)[C@@]12CCCN1C(c1ccc(-c3ccc4c(c3)OCO4)cc1)C1C(=O)N(C)C(=O)C12 (some centres undefined),.,.,1.0,-5.2,.,.
COc1ccc(/C=C/C(=O)c2cc(F)ccc2OC(=O)c2ccccc2C)cc1OC,77.3*,5.8,3.8,-5.5,3.0,-6.9
O=C1c2ccc([N+](=O)[O-])cc2C(=O)N1Cc1cccnc1,-1.9,-20.6,2.1,1.6,2.2,51.5*
Cc1ccc(NC(=O)c2nc[nH]c2C(=O)NC(C)c2ccccc2)cc1 (centres undefined),.,.,-1.3,-9.4,.,.
CC(C)c1nc(SCC(=O)NC2CCCCC2)c2ccccc2n1,-8.1,3.4,4.1,0.5,1.9,10.2
Cc1ccc(NC2=C(NC(=O)c3ccccc3)C(=O)c3ccccc3C2=O)cc1Cl,2.5,-2.1,86.0*,88.4*,-4.3,-25.4
CC[C@@]12C(=O)N(c3cccc(F)c3)C(=O)N1C(c1cccc(C)c1)C1C(=O)N(Cc3ccccc3)C(=O)C12 (some centres undefined),.,.,5.6,5.6,.,.
N#CCC(Cc1ccccc1)N1CCN(Cc2ccccc2)CCC1=O (centres undefined),.,.,4.6,6.2,.,.
Cc1ccc(Cc2c(-c3ccc(C#N)cc3)nc3ccc(C)cn23)cc1,.,-3.9,.,.,.,.
CSc1ccc(C2=CC(=O)CC(c3ccc(Cl)cc3)C2)cc1 (centres undefined),.,.,-4.9,10.6,.,.
COc1ccc2[nH]c3c(c2c1)C1CCN2C(=O)CCCC(C3)C12 (centres undefined),.,.,5.8,3.5,.,.
Nc1nc(SCC(=O)N2CCCc3ccccc32)n(-c2ccccc2)n1,14.1,11.8,0.1,6.2,-4.3,50.3*
Nc1c(C(=O)Nc2nc3ccccc3s2)sc2nc(-c3cccs3)ccc12,10.8,.,79.7,99.3*,0.7,20.9
SMILES,BJeLR lethal,PrPC surface inh,RN4220 kill,Sa ugtP lethal,3CLpro inhibitor,DUSP3 inh
CN(C1CCCC1)C1CCN(C(=O)CNC(=O)/C=C/c2ccccc2)CC1,-6.9,-1.1,7.9,4.5,-1.3,-1.7
CC(C)NC(=O)c1cc(C2CCCCN2S(=O)(=O)c2ccc(C#N)cc2)on1 (centres undefined),.,-1.2,.,.,.,.
COc1ccccc1N1CCN(/N=C/C=C/c2ccccc2[N+](=O)[O-])CC1,-10.5,0.7,.,.,-0.1,50.1*
Cc1ccccc1OCC(=O)Nn1c(COc2ccccc2)nc2ccccc2c1=O,1.4,2.2,110.5*,98.6*,2.0,18.7
C=CCOC(=O)C1=C(C)NC(SC)=C(C#N)C1c1ccc(OCC)cc1 (centres undefined),3.7,8.1,-2.0,91.4*,3.4,-3.7
O=C(Nc1ccccc1)c1nnsc1S(=O)c1ccc(Cl)cc1 (centres undefined),-14.0,4.7,100.3*,100.5*,4.8,2.6
CCOc1ccc(Cc2c(Cl)nc(N)nc2Cl)cc1,-9.6,-1.2,-1.5,-1.9,-1.6,-0.1
COc1cccc(/C=C2\SC(=O)N(CC(=O)NC3CCS(=O)(=O)C3)C2=O)c1 (centres undefined),5.2,-15.1,4.8,4.8,-5.7,59.8*
O=C(c1ccc(Br)o1)N1CCN(C23CC4CC(CC(C4)C2)C3)CC1,1.6,-2.4,2.5,1.9,-0.5,55.5*
CS(=O)(=O)c1sc(C#N)c2c1C(=O)CC(c1ccccc1)C2 (centres undefined),5.7,50.6*,.,.,0.9,22.8
N#Cc1ccc(-c2nc3ccc(Br)cn3c2Cc2cccc(Cl)c2)cc1,.,22.8,.,.,.,.
O=C(NCCNS(=O)(=O)c1ccccc1)c1ccc([N+](=O)[O-])cc1,2.5,-21.8,2.0,3.3,-0.1,58.3*
Cc1nc2c(-c3ccc(Cl)cc3)c(C)[nH]n2c(=O)c1Cc1ccccc1,15.1,-0.8,99.7*,99.6*,5.9,29.5
Cc1cccc(Cn2cc(/C=C/[N+](=O)[O-])c3ccccc32)c1,2.0,6.9,52.4,25.3,3.5,9.7
O=C(Nc1ccc(Br)cn1)c1ccc(Cl)s1,0.7,14.2,2.2,10.4,-4.4,52.0*
COC(=O)[C@@]1(Cc2ccc(F)cc2)C2c3cc(C(=O)N(C)C)n(CCc4ccc(OC)c(Br)c4)c3CC2CN1C(=O)c1ccccc1 (some centres undefined),.,.,1.5,-38.7,.,.
CCC1=C(OC(=O)N(CC)CC)N2C(=O)OC(=NCC3CC3)[C@]2(Cc2ccccc2)C2C1=CCC1C(=O)N(CC)C(=O)C12 (some centres undefined),.,.,2.4,0.6,.,.
Oc1ccc(-c2nc3ccc4ccccc4c3c3c2CCC3)cc1O,-4.8,22.2,-3.6,98.4*,3.0,-4.4
Cc1nc(C)c(-c2csc(Nc3ccc(N)cc3)n2)s1,-6.7,-12.0,4.8,-14.1,-4.2,57.0*
CCOC(=O)c1ccc(OCC2NCCc3cc(OC)c(OC)cc32)cc1 (centres undefined),-2.2,-2.8,1.6,1.4,-9.3,17.8
O=C(CCS(=O)(=O)c1ccc(F)cc1)N1CCN(c2ccccc2)CC1,9.7,5.0,2.2,5.1,.,.
NC(N)=NN=Cc1ccc(OCc2ccccc2Cl)cc1,.,.,100.3*,100.8*,.,.
COc1ccccc1C(=O)c1nc2ccccc2n1C,5.8,3.1,2.9,9.9,-4.6,58.2*
